Results taken from the supplement of paper PMC10849652.
Of roughly 8,800 targets only a part is listed; those with a hit were picked by preference. About 0.5% of all pairs of compound and target were hits. A number with no mark means an inactive call.

Legend:
Assay in all cases: log2 fold change, soluble protein after heating vs DMSO (PISA); higher = thermal stabilisation; K562 lysate, 10 uM; active = over 0.2 and 3.5 SD of the protein, either way, in both replicates (recomputed)
[1] = compound: Cc1cn(-c2cc(NC(=O)c3ccc(C)c(Nc4nccc(-c5cccnc5)n4)c3)cc(C(F)(F)F)c2)cn1 [nilotinib]
Outline: (§1)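 Quantification was by TMTpro 16plex LC-MS/MS with equalised channel sums, applied to the supernatant after 21,000xg for 90 min. Samples were crude K562 extract at 1 mg/mL protein in PBS pH 7.4 with 1 mM MgCl2, treated with 10 μM compound for 30 min, heated for 3 min across 48°C-58°C, pooled and brought to 0.5% NP-40 at 4°C. Values are log-two fold changes in thermal stability relative to solvent controls, from duplicates.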

[2] = compound: Cc1nc(Nc2n[nH]c3c2CN(C(=O)N[C@H](CN(C)C)c2ccccc2)C3(C)C)c2sccc2n1
Outline: as §1

[3] = compound: Cc1nc(Nc2ncc(C(=O)Nc3c(C)cccc3Cl)s2)cc(N2CCN(CCO)CC2)n1 [dasatinib]
Outline: as §1

[4] = compound: Cc1ncc(-c2ccnc(Nc3ccc(S(C)(=O)=O)cc3)n2)n1C(C)C
Outline: as §1

[5] = compound: Cn1cc(-c2ccc3c(c2)CCN3C(=O)Cc2cccc(C(F)(F)F)c2)c2c(N)ncnc21
Outline: as §1

[6] = compound: Cn1cc(CNCC2CCN(c3ncc(C(=O)NO)cn3)CC2)c2ccccc21 [quisinostat]
Outline: as §1

[7] = compound: Cn1cncc1[C@@](N)(c1ccc(Cl)cc1)c1ccc2c(c1)c(-c1cccc(Cl)c1)cc(=O)n2C [tipifarnib]
Outline: as §1

[8] = compound: NC(=O)Nc1cc(-c2cccc(F)c2)sc1C(=O)N[C@H]1CCCNC1
Outline: as §1

[9] = compound: NC(=O)c1cnc(N[C@@H]2CCCC[C@@H]2N)nc1Nc1cccc(-n2nccn2)c1
Outline: as §1

[10] = compound: NC1(c2ccc(-c3nc4ccn5c(=O)[nH]nc5c4cc3-c3ccccc3)cc2)CCC1
Outline: as §1

[11] = compound: NCC(=O)Nc1ccc(-n2nc(C(F)(F)F)cc2-c2ccc3c(ccc4ccccc43)c2)cc1
Outline: as §1

[12] = compound: O=C(CCCCCCC(=O)Nc1ccccc1)NO [vorinostat]
Outline: as §1

[13] = compound: O=C(O)c1ccc2c(c1)nc(Nc1cccc(Cl)c1)c1ccncc12 [silmitasertib]
Outline: as §1

[14] = compound: O=C1NC(=O)C(c2cnc3ccccn23)=C1c1cn2c3c(cc(F)cc13)CN(C(=O)N1CCCCC1)CC2
Outline: as §1

[15] = compound: c1cn2cc(-c3ccc4cn[nH]c4c3)nc(Nc3ccc(N4CCOCC4)cc3)c2n1 [entospletinib]
Outline: as §1

Sequence of UniProt Q13155 (Q13155 whole entry, looked up): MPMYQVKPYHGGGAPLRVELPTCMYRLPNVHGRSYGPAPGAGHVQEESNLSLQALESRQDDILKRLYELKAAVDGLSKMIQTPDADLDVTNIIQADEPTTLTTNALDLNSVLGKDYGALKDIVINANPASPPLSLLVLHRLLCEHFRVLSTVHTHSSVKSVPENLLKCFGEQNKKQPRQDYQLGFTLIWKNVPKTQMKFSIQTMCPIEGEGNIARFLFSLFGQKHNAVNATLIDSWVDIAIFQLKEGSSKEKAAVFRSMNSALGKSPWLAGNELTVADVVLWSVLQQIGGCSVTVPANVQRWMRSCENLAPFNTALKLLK
Sequence of UniProt P55263 (P55263 whole entry, looked up): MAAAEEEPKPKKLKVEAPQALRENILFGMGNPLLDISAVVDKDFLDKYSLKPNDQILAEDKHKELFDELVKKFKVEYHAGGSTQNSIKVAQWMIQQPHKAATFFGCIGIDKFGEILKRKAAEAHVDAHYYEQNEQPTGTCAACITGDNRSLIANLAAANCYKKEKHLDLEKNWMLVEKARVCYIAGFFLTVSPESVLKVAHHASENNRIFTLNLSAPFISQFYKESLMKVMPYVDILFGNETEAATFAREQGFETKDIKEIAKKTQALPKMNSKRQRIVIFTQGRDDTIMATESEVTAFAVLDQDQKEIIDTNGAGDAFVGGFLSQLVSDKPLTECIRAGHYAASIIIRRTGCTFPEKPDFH
Sequence of UniProt P08243 (P08243 whole entry, looked up): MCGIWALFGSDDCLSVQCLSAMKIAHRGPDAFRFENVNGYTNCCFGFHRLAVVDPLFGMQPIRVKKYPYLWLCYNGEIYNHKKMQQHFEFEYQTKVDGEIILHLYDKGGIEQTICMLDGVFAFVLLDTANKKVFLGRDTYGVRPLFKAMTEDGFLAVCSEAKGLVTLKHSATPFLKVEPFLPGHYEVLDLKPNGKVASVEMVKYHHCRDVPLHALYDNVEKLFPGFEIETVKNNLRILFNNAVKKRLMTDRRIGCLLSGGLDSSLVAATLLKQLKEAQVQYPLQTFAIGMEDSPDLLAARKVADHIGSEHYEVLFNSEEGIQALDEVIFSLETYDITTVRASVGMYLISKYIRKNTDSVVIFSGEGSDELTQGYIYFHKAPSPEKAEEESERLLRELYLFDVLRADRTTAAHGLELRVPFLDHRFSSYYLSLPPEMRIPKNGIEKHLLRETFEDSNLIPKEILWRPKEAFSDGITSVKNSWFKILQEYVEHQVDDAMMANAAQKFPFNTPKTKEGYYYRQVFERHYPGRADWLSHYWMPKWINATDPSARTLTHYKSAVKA
Sequence of UniProt Q96P48 (Q96P48 whole entry, looked up): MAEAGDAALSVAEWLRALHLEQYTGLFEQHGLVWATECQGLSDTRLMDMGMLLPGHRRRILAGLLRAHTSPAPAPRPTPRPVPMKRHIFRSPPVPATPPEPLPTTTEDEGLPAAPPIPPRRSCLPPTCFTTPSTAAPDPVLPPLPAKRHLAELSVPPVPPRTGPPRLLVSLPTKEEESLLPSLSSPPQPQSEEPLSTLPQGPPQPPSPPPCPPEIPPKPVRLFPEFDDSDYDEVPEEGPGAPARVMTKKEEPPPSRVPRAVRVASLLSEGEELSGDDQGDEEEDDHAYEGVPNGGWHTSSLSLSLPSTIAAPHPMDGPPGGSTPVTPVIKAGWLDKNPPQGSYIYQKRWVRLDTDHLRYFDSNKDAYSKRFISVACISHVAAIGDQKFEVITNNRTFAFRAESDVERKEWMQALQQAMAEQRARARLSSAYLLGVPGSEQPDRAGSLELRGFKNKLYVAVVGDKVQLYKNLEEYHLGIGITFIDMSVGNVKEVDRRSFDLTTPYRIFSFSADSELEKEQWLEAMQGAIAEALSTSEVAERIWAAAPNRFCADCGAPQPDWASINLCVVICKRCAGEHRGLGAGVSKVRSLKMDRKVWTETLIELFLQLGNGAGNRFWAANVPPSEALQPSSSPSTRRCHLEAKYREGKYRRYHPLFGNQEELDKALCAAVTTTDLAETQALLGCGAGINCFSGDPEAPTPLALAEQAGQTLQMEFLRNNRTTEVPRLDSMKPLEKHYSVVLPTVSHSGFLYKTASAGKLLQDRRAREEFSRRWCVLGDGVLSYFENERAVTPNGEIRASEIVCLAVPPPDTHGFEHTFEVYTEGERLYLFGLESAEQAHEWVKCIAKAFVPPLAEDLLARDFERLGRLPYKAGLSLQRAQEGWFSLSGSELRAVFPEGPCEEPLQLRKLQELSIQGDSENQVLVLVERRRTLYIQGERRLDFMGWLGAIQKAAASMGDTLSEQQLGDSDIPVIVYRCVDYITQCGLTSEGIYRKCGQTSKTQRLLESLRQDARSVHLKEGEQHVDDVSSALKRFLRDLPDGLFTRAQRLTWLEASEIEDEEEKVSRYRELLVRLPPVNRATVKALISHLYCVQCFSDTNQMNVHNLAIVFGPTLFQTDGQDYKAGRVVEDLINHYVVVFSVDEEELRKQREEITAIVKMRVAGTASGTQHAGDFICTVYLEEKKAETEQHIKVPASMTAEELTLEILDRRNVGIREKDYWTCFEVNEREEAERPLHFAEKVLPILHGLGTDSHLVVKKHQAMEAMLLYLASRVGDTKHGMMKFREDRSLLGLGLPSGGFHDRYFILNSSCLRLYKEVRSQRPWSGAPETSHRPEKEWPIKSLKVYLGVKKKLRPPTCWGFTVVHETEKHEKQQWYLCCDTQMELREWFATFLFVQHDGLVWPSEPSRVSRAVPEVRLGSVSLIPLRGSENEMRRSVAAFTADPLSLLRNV
Sequence of UniProt P27144 (P27144 whole entry, looked up): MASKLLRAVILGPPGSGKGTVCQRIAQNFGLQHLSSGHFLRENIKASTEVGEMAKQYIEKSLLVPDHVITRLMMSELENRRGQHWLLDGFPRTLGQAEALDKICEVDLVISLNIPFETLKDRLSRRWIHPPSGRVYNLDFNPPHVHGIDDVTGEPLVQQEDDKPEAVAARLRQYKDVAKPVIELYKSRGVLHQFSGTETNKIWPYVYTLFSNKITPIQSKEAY
Sequence of UniProt Q01432 (Q01432 whole entry, looked up): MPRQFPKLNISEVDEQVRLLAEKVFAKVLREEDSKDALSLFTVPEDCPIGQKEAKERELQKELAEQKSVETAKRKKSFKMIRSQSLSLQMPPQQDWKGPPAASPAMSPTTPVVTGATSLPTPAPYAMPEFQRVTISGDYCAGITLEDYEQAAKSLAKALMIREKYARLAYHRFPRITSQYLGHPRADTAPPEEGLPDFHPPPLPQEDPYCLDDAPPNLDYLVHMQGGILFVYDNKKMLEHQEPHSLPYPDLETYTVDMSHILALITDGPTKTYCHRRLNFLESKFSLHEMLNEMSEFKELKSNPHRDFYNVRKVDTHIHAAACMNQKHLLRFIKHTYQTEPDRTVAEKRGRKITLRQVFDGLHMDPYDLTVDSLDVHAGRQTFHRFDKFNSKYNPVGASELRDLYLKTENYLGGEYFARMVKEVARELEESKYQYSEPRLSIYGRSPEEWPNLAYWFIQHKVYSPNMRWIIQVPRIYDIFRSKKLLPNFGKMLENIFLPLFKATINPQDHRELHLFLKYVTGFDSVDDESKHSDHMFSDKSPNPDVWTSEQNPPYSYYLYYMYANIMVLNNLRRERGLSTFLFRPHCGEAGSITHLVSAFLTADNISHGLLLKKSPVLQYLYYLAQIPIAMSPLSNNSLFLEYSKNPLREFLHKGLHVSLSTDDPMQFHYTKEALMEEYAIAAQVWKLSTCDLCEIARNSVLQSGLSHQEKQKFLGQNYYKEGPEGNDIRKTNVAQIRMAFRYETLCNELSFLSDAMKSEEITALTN
Sequence of UniProt Q9NWX5 (Q9NWX5 whole entry, looked up): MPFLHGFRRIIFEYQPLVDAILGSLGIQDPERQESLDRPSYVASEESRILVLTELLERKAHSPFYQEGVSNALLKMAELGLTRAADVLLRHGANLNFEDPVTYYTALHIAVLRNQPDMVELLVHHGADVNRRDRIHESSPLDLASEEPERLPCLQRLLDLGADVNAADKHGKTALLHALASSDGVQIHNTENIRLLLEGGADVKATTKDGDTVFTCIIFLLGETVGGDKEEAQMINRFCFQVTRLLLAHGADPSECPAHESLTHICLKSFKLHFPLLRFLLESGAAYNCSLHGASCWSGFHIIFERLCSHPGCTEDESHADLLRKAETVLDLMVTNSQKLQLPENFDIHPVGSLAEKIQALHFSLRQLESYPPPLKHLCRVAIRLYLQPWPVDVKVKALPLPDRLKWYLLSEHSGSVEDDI
Sequence of UniProt O75843 (O75843 whole entry, looked up): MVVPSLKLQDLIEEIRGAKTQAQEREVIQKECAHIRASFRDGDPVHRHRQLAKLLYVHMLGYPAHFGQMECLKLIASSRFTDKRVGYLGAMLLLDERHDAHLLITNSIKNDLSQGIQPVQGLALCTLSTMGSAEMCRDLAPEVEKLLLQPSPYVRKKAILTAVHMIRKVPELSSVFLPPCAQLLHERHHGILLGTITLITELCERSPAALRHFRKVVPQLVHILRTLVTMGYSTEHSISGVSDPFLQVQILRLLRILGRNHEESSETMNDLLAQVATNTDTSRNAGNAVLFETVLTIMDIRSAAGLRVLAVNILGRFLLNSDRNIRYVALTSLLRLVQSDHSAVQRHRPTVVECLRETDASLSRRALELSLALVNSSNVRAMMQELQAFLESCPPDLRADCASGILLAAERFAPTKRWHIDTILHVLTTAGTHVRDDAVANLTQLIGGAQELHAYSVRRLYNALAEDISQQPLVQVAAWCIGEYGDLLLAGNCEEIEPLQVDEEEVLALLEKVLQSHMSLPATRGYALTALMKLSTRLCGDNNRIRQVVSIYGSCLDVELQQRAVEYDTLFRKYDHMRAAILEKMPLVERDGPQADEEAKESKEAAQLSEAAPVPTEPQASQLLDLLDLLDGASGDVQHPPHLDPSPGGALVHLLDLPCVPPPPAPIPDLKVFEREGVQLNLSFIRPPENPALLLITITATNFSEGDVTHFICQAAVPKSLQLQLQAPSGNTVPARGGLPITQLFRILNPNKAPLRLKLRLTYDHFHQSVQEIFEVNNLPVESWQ
Sequence of UniProt P07311 (P07311 whole entry, looked up): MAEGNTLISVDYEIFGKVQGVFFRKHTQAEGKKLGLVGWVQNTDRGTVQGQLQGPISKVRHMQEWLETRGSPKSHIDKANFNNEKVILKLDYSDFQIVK

| Target | log2 fold change [1] | log2 fold change [2] | log2 fold change [3] | log2 fold change [4] | log2 fold change [5] | log2 fold change [6] | log2 fold change [7] | log2 fold change [8] | log2 fold change [9] | log2 fold change [10] | log2 fold change [11] | log2 fold change [12] | log2 fold change [13] | log2 fold change [14] | log2 fold change [15] |
| --- | --- | --- | --- | --- | --- | --- | --- | --- | --- | --- | --- | --- | --- | --- | --- |
| ARHGAP21 (UniProt Q5T5U3) | -0.017 | -0.014 | -0.039 | -0.036 | 0.017 | -0.06 | 0.019 | 0.053 | 0.002 | -0.021 | 0.021 | -0.364 (active) | 0.014 | -0.041 | -0.104 |
| AK4 (UniProt P27144) | -0.006 | 0.003 | -0.04 | 0.042 | 0.04 | -0.012 | 0.001 | 0.018 | -0.023 | -0.012 | -0.051 | 0.037 | -0.008 | -0.016 | -0.02 |
| ASNS (UniProt P08243) | -0.004 | -0.008 | -0.039 | -0.018 | 0.025 | 0.027 | 0.017 | 0.027 | -0.01 | -0.028 | 0.006 | -0.373 (active) | -0.01 | -0.008 | 0.029 |
| ARGLU1 (UniProt Q9NWB6) | -0.012 | -0.007 | 0.058 | -0.018 | 0.096 | 0.022 | -0.043 | -0.133 | -0.012 | 0.016 | 0.01 | 0.116 | 0.008 | -0.067 | -0.054 |
| ADRM1 (UniProt Q16186) | 0.002 | -0.006 | -0.063 | 0.015 | -0.003 | -0.102 | -0.017 | 0.011 | 0.008 | -0.003 | 0.051 | -0.231 (active) | -0.027 | -0.04 | -0.002 |
| ACYP1 (UniProt P07311) | -0.014 | 0.019 | 0.022 | -0.028 | 0.014 | 0.024 | 0.019 | -0.029 | -0.013 | 0.039 | -0.015 | 0.127 | -0.028 | -0.002 | 0.008 |
| AIMP2 (UniProt Q13155) | 0.015 | -0.015 | -0.048 | -0.002 | -0.007 | -0.009 | -0.003 | 0.045 | -0.012 | -0.007 | -0.046 | -0.347 (active) | 0.048 | 0.017 | -0.017 |
| ABHD17A isoform 2 (UniProt Q96GS6) | 0.062 | 0.038 | -0.141 | 0.096 | 0.017 | -0.09 | 0.097 | -0.007 | 0.008 | 0.007 | 0.001 | 0.363 (active) | -0.059 | -0.025 | 0.043 |
| AARS2 (UniProt Q5JTZ9) | -0.046 | 0.021 | -0.018 | -0.013 | 0.062 | -0.046 | 0.023 | 0.053 | 0.016 | -0.05 | -0.004 | -0.243 (active) | 0.085 | 0.028 | 0.035 |
| ACIN1 (UniProt E7EQT4) | 0.033 | -0.032 | 0.043 | 0.006 | 0.195 | -0.087 | -0.021 | -0.072 | 0.041 | -0.039 | 0.076 | 0.079 | -0.013 | -0.013 | 0.021 |
| AKT2 (UniProt P31751) | -0.013 | -0.004 | 0.003 | -0.008 | 0.005 | 0.001 | 0.017 | 0.019 | -0.015 | 0.559 (active) | -0.021 | -0.175 | 0.011 | -0.019 | 0.008 |
| AMPD3 isoform 4 (UniProt Q01432) | -0.002 | 0.027 | 0.014 | -0.021 | -0.013 | 0.038 | 0.032 | -0.012 | -0.017 | 0.012 | -0.038 | 0.256 (active) | -0.005 | -0.021 | 0.018 |
| ARAP1 (UniProt Q96P48) | -0.009 | -0.029 | -0.036 | -0.032 | 0.013 | -0.072 | -0.041 | 0.029 | 0.006 | 0.003 | -0.04 | -0.379 (active) | 0.017 | -0.014 | -0.012 |
| AK2 (UniProt P54819) | 0.003 | -0.006 | 0.079 | -0.013 | -0.022 | 0.024 | 0.007 | -0.066 | 0.013 | 0.004 | 0.024 | 0.159 | 0.007 | -0.005 | 0.012 |
| ARL15 (UniProt Q9NXU5) | -0.008 | 0.021 | -0.063 | -0.046 | 0.036 | 0.024 | 0.031 | -0.034 | 0.021 | 0.022 | 0.007 | -0.109 | 0.016 | -0.029 | 0.014 |
| AMD1 (UniProt P17707) | -0.05 | -0.04 | -0.031 | -0.001 | 0.055 | -0.145 | -0.005 | 0.151 | 0.229 | -0.022 | 0.071 | -0.076 | 0.062 | 0.499 | 0.211 |
| ASB6 (UniProt Q9NWX5) | -0.024 | 0.01 | 0.01 | 0.029 | -0.025 | -0.002 | 0.041 | -0.01 | 0.016 | 0.08 | 0.116 | -0.005 | -0.057 | -0.019 | 0.074 |
| ARAF (UniProt P10398) | -0.005 | 0.018 | 0.16 | 0.022 | 0.02 | -0.069 | -0.023 | 0.011 | 0.018 | -0.012 | -0.072 | -0.487 (active) | -0.023 | 0.019 | -0.011 |
| ADK (UniProt P55263) | -0.028 | 0.075 | 0.463 | 0.046 | -0.005 | -0.062 | 0.324 | -0.023 | -0.015 | 0.016 | -0.049 | -0.052 | 0.073 | 0.262 | -0.027 |
| AP1G2 (UniProt O75843) | -0.013 | -0.046 | -0.081 | -0.019 | 0.048 | -0.006 | 0.063 | 0.005 | -0.012 | -0.125 | 0.071 | -0.31 (active) | -0.03 | 0.008 | 0.018 |
| AGO4 (UniProt Q9HCK5) | -0.152 | 0.07 | 0 | 0.004 | -0.022 | -0.037 | 0.005 | 0.015 | 0.014 | -0.002 | -0.007 | 0.09 | -0.018 | -0.006 | -0.013 |
